Compounds without any hit were thinned out: in the full panel of roughly 83,000, 20% have a hit.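 In brief: 96-well plates, 48 h treatment, single concentration, percent growth endpoint.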 Active and inactive are the calls of the source. Rule for the calls: active = growth percent below 10; inactive = the rest.
Test system: KM12 colon
Assay: NCI-60 one-dose screen, 48 h (100 = growth as untreated, 0 = no growth, -100 = all killed)
Settings: 10 µM unless noted

Q: Which growth does the source give for `Cc1c(C(=O)C(SC(=S)N2CCOCC2)SC(=S)N2CCOCC2)nnn1-c1ccc([N+](=O)[O-])cc1` here?
A: 111% (inactive)

Q: For `CC(=O)Cc1nsc(NC(=O)c2cc(-c3cc(Cl)ccc3Cl)oc2C)n1`, which growth is on record?
A: 107% (inactive)

Q: For `COc1cc2ncnc(Nc3ccc(S(=O)(=O)Nc4cc(C)on4)cc3)c2cc1OCCCN1CCOCC1`, which growth is on record?
A: 103% (inactive)

Q: For `O=C(c1ccc(F)cc1)C1CCN(CCn2c(=O)[nH]c3ccccc3c2=O)CC1`, which growth is on record?
A: 104% (inactive)

Q: For `C=CCNc1ccc2c3c(cccc13)C(=O)N(CC=C)C2=O`, which growth is on record?
A: 101% (inactive)

Q: For `COC(CCP(=O)(c1ccccc1)c1ccccc1)(C(=O)c1ccccc1)c1ccccc1` (stereo unspecified), which growth is on record?
A: 57.3% (inactive)

Q: How did the growth turn out when `COc1cc2c(c(OC)c1OC)C(=O)CC(c1cccc(C(=O)Nc3ccc(Br)cc3)c1)O2` (stereo unspecified) was run?
A: 62.9% (inactive)

Q: How did the growth turn out when `COc1cc(-c2ccc(-c3ccc(C(=N)N)s3)s2)cc(OC)c1OC` was run?
A: 27.7% (inactive)

Q: For `[2H]C([2H])([2H])Oc1ccc(/C=C/C(=O)/C=C(/C=C/c2ccc(OC([2H])([2H])[2H])c(OC([2H])([2H])[2H])c2OC([2H])([2H])[2H])OB(F)F)c(OC([2H])([2H])[2H])c1OC([2H])([2H])[2H]`, which growth is on record?
A: 81.3% (inactive)

Q: Which growth does the source give for `O=C(O)c1nn(-c2ccc(Cl)cc2)nc1N1CCCC1` here?
A: 107% (inactive)

Q: `COCCn1cc(-c2nc(-c3cc4cccnc4n3C)cs2)c2cc(OC)ccc21` was tested. Which growth did it give?
A: 6.09% (active)

Q: With `CCOc1cc(\C=N/N=C(N)/C(N)=N\N=C/c2ccc(O)c(OCC)c2)ccc1O` as the compound, how does the growth read?
A: 101% (inactive)

Q: For `CC(C)=CCC[C@](C)(O)C1CC[C@]2(C)[C@@H]1CC[C@@H]1[C@@]3(C)CC/C(=N\OCCC#N)C(C)(C)[C@@H]3CC[C@]12C` (stereo partly specified), which growth is on record?
A: 84.7% (inactive)

Q: Which growth does the source give for `CCCc1cc(CCC)n2nc(N)nc2n1` here?
A: 108% (inactive)

Q: Which growth does the source give for `CC(CN)[C@@H]1CC[C@]2(CO)CC[C@]3(C)[C@H](CC[C@@H]4[C@@]5(C)CCC(NCCO)C(C)(C)[C@@H]5CC[C@]43C)[C@@H]12` (stereo partly specified) here?
A: 32.6% (inactive)

Q: For `COc1cccc(C(=O)Nc2cccc(NC(=O)c3ccccn3)c2)c1`, which growth is on record?
A: 99.6% (inactive)

Q: For `Cc1ccc(S(=O)(=O)c2nc(-c3ccccc3)oc2S(C)=O)cc1` (stereo unspecified), which growth is on record?
A: 49.8% (inactive)

Q: Which growth does the source give for `O=[N+]([O-])c1ccc(Oc2cccc3c(Oc4ccc([N+](=O)[O-])cc4[N+](=O)[O-])cccc23)c([N+](=O)[O-])c1` here?
A: 86.7% (inactive)

Q: Which growth does the source give for `CC1(C)CC(=O)C2=C(C1)OC(C(=O)c1ccccc1)C2c1cccc(Oc2ccccc2)c1` (stereo unspecified) here?
A: 37.7% (inactive)

Q: For `Cn1cc(-c2nc(-c3c[nH]c4c(Cl)nccc34)cs2)c2ccccc21`, which growth is on record?
A: 95.9% (inactive)

Q: Which growth does the source give for `CCCCCN(CCCCC)CC(O)c1c(Cl)ccc2ccccc12` (stereo unspecified) here?
A: 75.9% (inactive)

Q: For `COc1cccc2cc(N(C)c3ncnc4ccccc34)ccc12`, which growth is on record?
A: 5.11% (active)

Q: For `CN1C(=O)N(C)C2C1NN=c1s/c(=C\c3ccccc3F)c(=O)n12` (stereo unspecified), which growth is on record?
A: 17.4% (inactive)

Q: Which growth does the source give for `C#Cc1ccc(NC(=O)Cc2ccc(/C=C/C(=O)c3nccn3C)cc2)cc1` here?
A: 25.6% (inactive)

Q: With `O=C1C2C(c3cccs3)C=C(c3ccc(Cl)cc3)N2C(=S)N1c1ccccc1` (stereo unspecified) as the compound, how does the growth read?
A: 104% (inactive)

Q: For `Cc1cc2nc(C(Cl)Cl)nc(-c3ccccc3)n2n1`, which growth is on record?
A: 18.2% (inactive)

Q: With `O=C(NS(=O)(=O)c1ccccc1)n1cc(-c2ccncc2)c(-c2cc(O)cc(Cl)c2)n1` as the compound, how does the growth read?
A: 99.5% (inactive)

Q: For `CCOC(=O)c1cc(C(=O)c2cc(OC)cc(OC)c2)n2ncccc12`, which growth is on record?
A: 27.8% (inactive)

Q: `CC1=C2[C@@H](CC1)[C@]1(C)O[C@@](C(C)C)(C[C@H]1OC(=O)CO)[C@H]2OC(=O)CCCc1ccccc1` was tested. Which growth did it give?
A: 60.9% (inactive)

Q: `O=C1/C(=C/c2cccc(Br)c2)COc2ccc(O)c(O)c21` was tested. Which growth did it give?
A: -60.9% (active)

Q: For `Nc1nc(N)c2c(n1)NC(c1cccc(Nc3ccnc4cc(C(F)(F)F)ccc34)c1)CC(c1ccc(Cl)cc1)=N2` (stereo unspecified), which growth is on record?
A: 21.3% (inactive)

Q: Which growth does the source give for `COc1ccc2c(c1)c(-c1nc(-c3cn(C)c4ccncc34)cs1)cn2C` here?
A: -53.1% (active)

Q: How did the growth turn out when `Cc1[nH]c(C(=O)Nc2ccc(C(N)=O)cc2OC(C)C)c(Cl)c1Cl` was run?
A: 98.5% (inactive)

Q: How did the growth turn out when `COc1cc2nc3cc([N+](=O)[O-])ccc3c(NCCCNCCO)c2cc1OC` was run?
A: -33.6% (active)

Q: For `CC1OC(C(=O)N2CCN(CCO)CC2)CC1COC1CCCCC1` (stereo unspecified), which growth is on record?
A: 101% [50 µM] (inactive)

Q: With `CC(C)(C)CC(C)(C)Nc1c(-c2c(O)c3ccccc3oc2=O)nc2sccn12` as the compound, how does the growth read?
A: 107% (inactive)

Source: PubChem BioAssay (NCI)
